This note sets out measurements from PubChem BioAssay (NCATS).

Unmarked numbers belong to inactive results. Inconclusive results are not listed. Active and inactive are the calls of the source. Unless noted, calls come from the whole dose curve; as a rule, active = well fitted curve in the direction sought with a large enough effect; inconclusive = small, poorly fitted or top-dose-only effect, or another doubt; inactive = no such curve, though single readings can be large; an effect the other way counts as inactive or inconclusive.

For assay [1], the target named is Glutathione peroxidase 1 (Homo sapiens) (UniProt P07203). Description: Primary qHTS Assay for Inhibitors of Recombinant Selenoprotein Glutathione Peroxidase 1 (GPX1) (AID 1845191). Note: nearly all actives have a fitted effect of over 65% in size. In short, it runs like this: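 GR-coupled assay: compounds preincubated 30 min at room temperature with GPX1, then reaction started with CHP; final 10 nM GPX1, 1 mM GSH, 0.5 mM CHP, 0.5 mM NADPH, 100 nM GR, 0.01% BSA, pH 7.5 Tris buffer. NADPH fluorescence (340/450 nm) read at 0 and 15 min.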
In general terms: In qHTS, concentration-response curves come from the screen itself.

In assay [2] the target is Phospholipid hydroperoxide glutathione peroxidase GPX4 (Homo sapiens) (UniProt P36969). In words: Primary qHTS Assay for Inhibitors of Recombinant Selenoprotein Glutathione Peroxidase 4 (GPX4) (AID 1845192). Note: nearly all actives have a fitted effect of over 65% in size. Note: potency is the fitted concentration of half-maximal effect. In short, it runs like this:
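GR-coupled assay: recombinant GPX4 preincubated 30 min with compound at room temperature; final 200 nM GPX4, 1 mM GSH, 0.5 mM cumene hydroperoxide, 0.5 mM NADPH, 100 nM GR, 0.01% BSA, pH 7.5 Tris. NADPH fluorescence (340/450 nm) read at 0 and 15 min.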

Assay [3] in a line: qHTS for inhibitors of Rabies Virus screened against the NCATS CANVASS Library (AID 1347402; calls by dose curve; note: series mostly up to about 46 µM; 0% is about no effect).
Assay [4] is described as follows: Counterscreen for APE1 Inhibitors: Fluorescent Dye Displacement Validation Assay (AID 1707).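 Note: plate controls were ThO with dsDNA and no compound for no effect and ThO without dsDNA for full effect.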 In short, it runs like this:
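Compounds are scored by their ability to displace Thiazole Orange (250 nM) from a 50 nM TAMRA-tagged duplex bearing a tetrahydrofuran abasic site. Buffer is 50 mM Tris-HCl pH7.5, 50mM NaCl, 2 mM MgCl2, 0.01% Tween-20.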
For orientation: The purpose of a counterscreen is to sort out artefacts and off-target activity.

A short description of assay [5]: Validation screen for inhibitors of Lassa infection (AID 463096; calls by dose curve; note: % is set by controls: 0 for no effect and ±100 for the full control effect).
A short description of assay [6]: Validation screen for small molecules that induce DNA re-replication in MCF 10A normal breast cells (AID 463097). Note: 0% is about no effect; nearly all actives have a fitted effect of over 60% in size. The method, boiled down: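 Readout: Hoechst nuclear fluorescence intensity, 405 ex / 500-530 em, by scanning plate imager; re-replication scored as increase in nuclei with elevated DNA content. Cells exposed to compound 48 hr, 37 C, 5% CO2 beforehand.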

Assay [7] addresses M-phase phosphoprotein 8 (Homo sapiens) (UniProt Q99549). In words: qHTS Validation Assay for Inhibitors for MPP8 Chromodomain Interactions with Methylated Histone Tails (AID 488949). Note: nearly all actives have a fitted effect of over 55% in size. Note: potency is the fitted concentration of half-maximal effect. In short, it runs like this:
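MPP8 (50 nM) was preincubated with biotinylated H3(1-18)K9me3 peptide (50 nM) in PBS pH 7.4, 0.01% Tween-20 for 30 min at room temperature, then with compounds for 30 min; binding was detected by AlphaScreen.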

For assay [8], the target named is Transient receptor potential cation channel subfamily V member 1 (Homo sapiens) (UniProt Q8NER1). In words: HTS Assay for Compounds that Act as Enhancers of the Vanilloid Receptor 1 (AID 488979). Note: 0% is about no effect. The method, boiled down: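 TRPV1 cells loaded with Fluo-8 calcium dye; compound added and Ca2+ signal (ex 480/em 520 nm) followed 3 min, then capsaicin at EC20 added and read 2 more min to detect enhancement.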

In assay [9] the target is Thyrotropin receptor (Homo sapiens) (UniProt P16473). In words: qHTS Assay for Antagonists of the Thyroid Stimulating Hormone Receptor (AID 488980). Note: series mostly up to about 58 µM; 0% is about no effect. The method, boiled down:
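HEK293 cells transfected with human TSHR, suspended in HEPES-buffered HBSS with 70 uM RO 20-1724, were treated with compounds plus TSH at EC80 (4 nM final). cAMP was measured by competitive HTRF (cryptate anti-cAMP antibody, cAMP-d2 acceptor).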

In assay [10] the target is Thyrotropin-releasing hormone receptor (Homo sapiens) (UniProt P34981). Description: qHTS for Small Molecule Agonists and Allosteric Enhancers of Human TRH Receptor: Validation Screen for Agonists (AID 493127;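 active = calcium activation more than 3 SD above the typical response in the agonist read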;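 note: intracellular calcium rise by fluo-8 fluorescence before TRH EC20 addition; 0% is about no effect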). Conditions: TRH receptor agonist cell assay; at 2 µM; active compounds read high. In short, it runs like this:
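TRHR-expressing cells were plated overnight in serum-containing medium, then loaded with fluo-8 calcium dye at room temperature for 30 min–1.5 h. After a 10 s baseline, compound was pin-transferred and calcium fluorescence (ex 480/em 530) read kinetically for agonist response.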

A short description of assay [11]: Validation screen for small molecules that induce DNA re-replication in SW480 colon adenocarcinoma cells (AID 504364). Note: 0% is about no effect. In short, it runs like this: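 SW480 cells seeded at 250 per well were exposed to compound or DMSO for 48 hr at 37 C, 5% CO2, then stained with Hoechst for 40 min. DNA content per nucleus was imaged (405 nm ex, 500-530 nm em).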
In assay [12] the target is DNA repair nuclease/redox regulator APEX1 (Homo sapiens) (UniProt P27695). In words: qHTS Validation Assay for Inhibitors of the Human Apurinic/apyrimidinic Endonuclease 1 (APE1) (AID 1705;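 note: TAMRA fluorescence gain over two minutes as APE1 cuts a quenched THF abasic duplex; series mostly up to about 57 µM; % is set by controls: 0 for no effect and ±100 for the full control effect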). In short, it runs like this: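 Human APE1 was preincubated with compound for 15 min at room temperature, then 50 nM (final) THF-abasic double-stranded DNA substrate bearing 5'-TAMRA and 3'-BHQ-2 was added. Incision-driven fluorescence rise (ex 525/em 598 nm) was read kinetically.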
DNA repair nuclease/redox regulator APEX1 (Homo sapiens), sequence (P27695 whole entry, looked up): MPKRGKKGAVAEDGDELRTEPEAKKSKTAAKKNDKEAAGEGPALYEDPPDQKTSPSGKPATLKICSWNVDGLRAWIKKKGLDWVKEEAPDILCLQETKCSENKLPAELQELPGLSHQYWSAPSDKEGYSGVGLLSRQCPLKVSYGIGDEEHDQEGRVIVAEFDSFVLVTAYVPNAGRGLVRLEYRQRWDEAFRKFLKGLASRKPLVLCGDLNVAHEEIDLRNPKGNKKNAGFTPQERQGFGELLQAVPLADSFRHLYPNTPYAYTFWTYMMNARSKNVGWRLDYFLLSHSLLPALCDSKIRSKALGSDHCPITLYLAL

Phospholipid hydroperoxide glutathione peroxidase GPX4 (Homo sapiens), sequence (P36969 whole entry, looked up): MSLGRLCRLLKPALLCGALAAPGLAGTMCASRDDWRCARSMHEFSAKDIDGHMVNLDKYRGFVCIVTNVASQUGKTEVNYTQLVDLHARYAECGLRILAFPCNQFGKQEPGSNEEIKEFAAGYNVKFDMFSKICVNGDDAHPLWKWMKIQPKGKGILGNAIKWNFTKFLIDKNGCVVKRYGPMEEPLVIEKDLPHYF
Thyrotropin-releasing hormone receptor (Homo sapiens), sequence (P34981 whole entry, looked up): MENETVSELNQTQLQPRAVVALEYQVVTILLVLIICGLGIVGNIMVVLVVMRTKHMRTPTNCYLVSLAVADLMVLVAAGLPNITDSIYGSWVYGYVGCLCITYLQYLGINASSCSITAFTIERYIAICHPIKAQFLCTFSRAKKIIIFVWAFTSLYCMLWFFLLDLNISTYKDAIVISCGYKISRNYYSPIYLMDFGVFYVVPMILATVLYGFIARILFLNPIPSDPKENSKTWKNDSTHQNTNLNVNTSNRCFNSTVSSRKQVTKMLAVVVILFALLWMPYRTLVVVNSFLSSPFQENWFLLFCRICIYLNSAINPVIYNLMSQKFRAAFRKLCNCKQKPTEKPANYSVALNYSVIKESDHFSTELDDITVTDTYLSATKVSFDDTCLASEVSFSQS
Thyrotropin receptor (Homo sapiens), sequence (P16473 whole entry, looked up): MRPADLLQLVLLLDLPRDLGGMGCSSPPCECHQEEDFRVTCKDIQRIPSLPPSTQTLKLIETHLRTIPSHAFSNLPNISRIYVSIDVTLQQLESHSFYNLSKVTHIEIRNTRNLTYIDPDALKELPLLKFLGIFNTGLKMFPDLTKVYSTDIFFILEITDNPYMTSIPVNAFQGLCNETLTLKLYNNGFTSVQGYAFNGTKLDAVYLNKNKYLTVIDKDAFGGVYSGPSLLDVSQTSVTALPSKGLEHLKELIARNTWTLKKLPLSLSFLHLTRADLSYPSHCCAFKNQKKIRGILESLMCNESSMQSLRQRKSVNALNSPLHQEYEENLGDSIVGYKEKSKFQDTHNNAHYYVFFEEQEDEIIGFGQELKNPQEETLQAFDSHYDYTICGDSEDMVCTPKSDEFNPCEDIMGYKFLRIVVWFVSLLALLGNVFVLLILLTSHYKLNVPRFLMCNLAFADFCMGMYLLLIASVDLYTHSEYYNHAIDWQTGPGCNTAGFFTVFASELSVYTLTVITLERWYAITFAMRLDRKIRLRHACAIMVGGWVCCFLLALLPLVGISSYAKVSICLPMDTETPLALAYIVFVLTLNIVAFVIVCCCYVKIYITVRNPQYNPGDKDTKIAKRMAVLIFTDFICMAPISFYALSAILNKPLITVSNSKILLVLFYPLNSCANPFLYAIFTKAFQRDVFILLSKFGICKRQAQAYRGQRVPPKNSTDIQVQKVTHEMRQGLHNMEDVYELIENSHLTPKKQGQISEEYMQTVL
Transient receptor potential cation channel subfamily V member 1 (Homo sapiens), sequence (Q8NER1 whole entry, looked up): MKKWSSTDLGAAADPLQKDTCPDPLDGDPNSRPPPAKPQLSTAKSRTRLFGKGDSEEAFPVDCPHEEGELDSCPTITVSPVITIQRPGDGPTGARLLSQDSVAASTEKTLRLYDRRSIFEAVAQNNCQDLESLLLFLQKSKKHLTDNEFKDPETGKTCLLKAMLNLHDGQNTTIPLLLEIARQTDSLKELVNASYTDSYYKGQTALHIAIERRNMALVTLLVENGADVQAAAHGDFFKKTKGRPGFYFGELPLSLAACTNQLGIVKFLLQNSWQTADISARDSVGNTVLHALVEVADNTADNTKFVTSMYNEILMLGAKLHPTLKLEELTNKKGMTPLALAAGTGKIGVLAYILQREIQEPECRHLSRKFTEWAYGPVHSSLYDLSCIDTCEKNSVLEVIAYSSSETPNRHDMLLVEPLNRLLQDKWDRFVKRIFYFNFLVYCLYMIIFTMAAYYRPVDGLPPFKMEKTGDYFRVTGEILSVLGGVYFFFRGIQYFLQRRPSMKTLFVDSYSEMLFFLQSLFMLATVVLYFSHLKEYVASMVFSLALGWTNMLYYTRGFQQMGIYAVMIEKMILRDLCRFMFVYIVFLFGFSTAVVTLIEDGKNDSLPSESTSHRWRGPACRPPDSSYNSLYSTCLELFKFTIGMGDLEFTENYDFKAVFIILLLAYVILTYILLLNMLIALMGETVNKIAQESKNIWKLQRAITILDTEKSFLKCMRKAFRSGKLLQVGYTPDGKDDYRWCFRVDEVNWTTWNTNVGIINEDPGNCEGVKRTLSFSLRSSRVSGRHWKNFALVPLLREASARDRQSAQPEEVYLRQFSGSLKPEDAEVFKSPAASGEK
M-phase phosphoprotein 8 (Homo sapiens), sequence (Q99549 whole entry, looked up): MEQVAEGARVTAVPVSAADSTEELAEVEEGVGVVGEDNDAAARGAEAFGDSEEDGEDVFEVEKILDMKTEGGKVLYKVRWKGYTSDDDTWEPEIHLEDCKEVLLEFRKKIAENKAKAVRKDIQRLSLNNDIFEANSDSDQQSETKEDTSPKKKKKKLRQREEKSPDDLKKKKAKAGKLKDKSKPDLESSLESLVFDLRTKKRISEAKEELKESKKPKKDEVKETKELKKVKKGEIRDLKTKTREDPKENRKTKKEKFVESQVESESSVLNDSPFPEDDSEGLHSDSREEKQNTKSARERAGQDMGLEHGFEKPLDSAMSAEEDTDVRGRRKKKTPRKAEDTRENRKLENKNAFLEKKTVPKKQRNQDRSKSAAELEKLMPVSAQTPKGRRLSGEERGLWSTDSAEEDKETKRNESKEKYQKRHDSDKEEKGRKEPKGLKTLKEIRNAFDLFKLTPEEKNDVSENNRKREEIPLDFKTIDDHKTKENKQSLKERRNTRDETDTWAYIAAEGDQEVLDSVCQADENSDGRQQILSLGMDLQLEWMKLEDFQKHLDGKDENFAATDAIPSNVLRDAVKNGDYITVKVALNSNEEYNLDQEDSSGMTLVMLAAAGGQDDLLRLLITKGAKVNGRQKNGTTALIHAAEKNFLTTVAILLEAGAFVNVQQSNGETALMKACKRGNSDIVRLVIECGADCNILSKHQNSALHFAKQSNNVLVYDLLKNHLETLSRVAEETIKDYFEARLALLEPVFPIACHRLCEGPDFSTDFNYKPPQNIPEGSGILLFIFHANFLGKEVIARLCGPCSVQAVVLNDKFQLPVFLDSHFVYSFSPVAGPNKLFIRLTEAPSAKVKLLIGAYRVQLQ
Glutathione peroxidase 1 (Homo sapiens), sequence (P07203 whole entry, looked up): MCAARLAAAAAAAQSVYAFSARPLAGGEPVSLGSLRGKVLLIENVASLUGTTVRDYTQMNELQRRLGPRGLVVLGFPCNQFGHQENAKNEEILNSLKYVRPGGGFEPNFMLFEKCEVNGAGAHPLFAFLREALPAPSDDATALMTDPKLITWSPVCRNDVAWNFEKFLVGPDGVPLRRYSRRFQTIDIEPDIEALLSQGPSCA

As to `C[C@]12COC(=O)C[C@@H]1CC[C@@H]1[C@@H]2CC[C@@]2(C)[C@H]1CC[C@]2(C)O`, the Potency entry in [1] and in assay [2] was “inactive” each time.
Consider `CC(N[C@H]1C[C@@H]1c1ccccc1)c1ccc2c(c1)OCCO2` (some centres undefined), for which the Potency result in assay [1] is “inactive”.
With `CC1(C)CC[C@]2(NC(=O)C(C)(F)F)CC[C@]3(C)[C@H](C(=O)C=C4[C@@]5(C)C=C(C#N)C(=O)C(C)(C)[C@@H]5CC[C@]43C)[C@@H]2C1`, the Potency result in assay [1] and in assay [2] was “inactive” each time.
On to `Cn1c(COP(=O)(NCCBr)NCCBr)cnc1[N+](=O)[O-]`, for which the Potency result in assay [1] and in [2] was “inactive” throughout.
As to `COC(=O)[C@]1([C@H]2CCC(=O)O2)CC(=O)c2c(O)cc(C)cc2O1`, the compound was classed as inactive in assay [3].
On to `CC(C)=CCC/C(C)=C/Cc1cc([C@@H]2CC(=O)c3c(cc(O)c(CC=C(C)C)c3O)O2)ccc1O`, for which the compound was classed as inactive in assay [3].
As for `CC(C)[C@]12O[C@H]1[C@@H]1O[C@@]13[C@@]1(C)CCC4=C(COC4=O)[C@@H]1C[C@@H]1O[C@@]13C2=O`, the Potency result in assay [1] and in [2] was “inactive” in each case.
As to `C[C@@H](C1CC[C@@]2(O)C3=CC(=O)[C@@H]4C[C@@H](O)[C@@H](O)C[C@]4(C)[C@H]3CC[C@]12C)[C@H](O)CCC(C)(C)O` (some centres undefined), the Potency result in [1] and in assay [2] was “inactive” each time.
For the compound `O=C1CC(c2ccc(O)cc2)Oc2cc(O)cc(O)c21` (centres undefined), the compound was classed as inactive in assay [3].
On to `C=C(C)[C@@H]1CCC(C)=C[C@H]1c1c(O)cc(CCCCC)cc1O`, for which, in [1], the Potency result was “inactive”. For the same compound, in [2], the Potency is 17.8 µM (active).
Turning to `CCCCCCC(C)(C)c1cc(O)c2c(c1)OC(C)(C)C1CC=C(CO)C[C@H]21` (some centres undefined), the Potency entry in assay [1] and in assay [2] was “inactive” each time.
Consider `Cc1c(N)nc([C@H](CC(N)=O)NC[C@@H](N)C(N)=O)nc1C(=O)N[C@H](C(=O)N[C@@H](C)[C@H](O)[C@@H](C)C(=O)N[C@@H](C(=O)NCCc1nc(-c2nc(C(=O)NCCC[S+](C)C)cs2)cs1)[C@@H](C)O)C(O[C@H]1O[C@H](CO)[C@H](O)[C@@H](O)[C@H]1O[C@H]1O[C@H](CO)[C@@H](O)[C@H](OC(N)=O)[C@@H]1O)c1cnc[nH]1` (some centres undefined), for which the Potency result in assay [1] and in [2] was “inactive” in each case.
Consider `O=C(CBr)N1CC([N+](=O)[O-])([N+](=O)[O-])C1`, for which the Potency entry in assay [1] and in [2] was “inactive” throughout.
As for `CC(=O)OC[C@H]1O[C@@H]([S-])[C@H](OC(C)=O)[C@@H](OC(C)=O)[C@@H]1OC(C)=O.CC[PH+](CC)CC.[Au]`, the Potency result in [2] was “inactive”.
`C[C@@H]1CC[C@@]2(OC1)O[C@H]1C[C@H]3[C@@H]4CC=C5C[C@@H](O[C@@H]6O[C@H](CO)[C@@H](O[C@@H]7O[C@@H](C)[C@H](O)[C@@H](O)[C@H]7O)[C@H](O)[C@H]6O[C@@H]6O[C@@H](C)[C@H](O)[C@@H](O)[C@H]6O)CC[C@]5(C)[C@H]4CC[C@]3(C)[C@H]1[C@@H]2C`: the Potency entry in assay [1] and in assay [2] was “inactive” in each case.
Take `CC(C)(NC(=O)O[C@@H]1CN2CCC1CC2)c1csc(-c2ccc(F)cc2)n1`: the Potency entry in assay [1] and in [2] was “inactive” in each case.
For the compound `C/C1=C/C[C@@H](/C(C)=C/c2csc(C)n2)OC(=O)C[C@H](O)C(C)(C)C(=O)[C@H](C)[C@@H](O)[C@@H](C)CCC1`, the Potency result in assay [1] and in [2] was “inactive” throughout.
In the case of `N#CC(=Cc1ccc(O)c(O)c1)C(N)=S`, the result in assay [4], in assay [8], in assay [9] and in assay [11] was inactive. Besides, the Potency entry in [5] and in [6] was “inactive” throughout. Further, the Potency in [7] was 44.7 µM (active). Further, the activation in assay [10] was 3.19%.
With `Oc1ccc2c3c1O[C@H]1[C@@H](O)CC[C@@]4(O)C(C2)N(CC2CCC2)CCC314` (some centres undefined), the Potency result in assay [12], in assay [5], in assay [6] and in assay [7] was “inactive” in each case. For the same compound, the result in assay [4], in assay [8], in [9] and in assay [11] was inactive. The activation in assay [10] was 1.31%.
As to `C[C@H]1C2Cc3ccc(O)cc3[C@]1(C)CCN2CC1CC1`, the Potency result in [12], in assay [5], in assay [6] and in assay [7] was “inactive” in each case. The compound was called inactive in assay [4], in [8], in assay [9] and in assay [11]. The activation in [10] was 1.81%.
In the case of `C#CCN(C)C(C)Cc1ccccc1` (centres undefined), the Potency result in assay [12], in [5], in assay [6] and in assay [7] was “inactive” throughout. Besides, the result in assay [4], in assay [8], in [9] and in assay [11] was inactive. Besides, the activation in [10] is -5.25%.
In the case of `NNCc1cccc(O)c1`, the Potency result in [12], in assay [5], in [6] and in assay [7] was “inactive” in each case. For the same compound, the compound was called inactive in [4], in [8], in assay [9] and in [11]. Moreover, the activation in assay [10] was 0.875%.
`CC(C)(O)C1C2OC(=O)C1[C@]1(O)C[C@H]3O[C@]34C(=O)O[C@H]2[C@]14C` (some centres undefined) (tested in a mixture with another compound): the Potency entry in [12], in assay [5], in assay [6] and in assay [7] was “inactive” in each case. The call in [4], in assay [8], in [9] and in assay [11] was inactive. Further, in assay [10], the activation was 0.625%.
On to `C[C@H]1OC[C@@H](C[N+](C)(C)C)O1`, for which the Potency entry in assay [12], in assay [5], in assay [6] and in assay [7] was “inactive” in each case. For the same compound, the compound was classed as inactive in [4], in assay [8], in assay [9] and in assay [11]. In addition, in assay [10], the activation was 24.3%.
Regarding `CC[C@@H](CO)NC(=O)[C@H]1C=C2c3cccc4c3c(cn4C)C[C@H]2N(C)C1`, the Potency result in [6] and in assay [7] was “inactive” throughout. In addition, the outcome in [8] and in assay [11] was inactive. In addition, in assay [10], the activation was -2.81%.
Consider `CCCN(CCC)C(=O)Cc1c(-c2ccc(Cl)cc2)nc2c(Cl)cc(Cl)cn12`, for which the Potency result in [12], in assay [5] and in assay [7] was “inactive” each time. The result in [4], in assay [8], in [9] and in assay [11] was inactive. For the same compound, the activation in assay [10] was -11.1%.
